Laboratory results as given in PubChem BioAssay AID2535 (National Center for Advancing Translational Sciences (NCATS), 2010).

Molecular target: Pyruvate kinase PKLR (Homo sapiens) (UniProt P30613)
Assay: Secondary Concentration-Response Assay for Activators of Human Liver Pyruvate Kinase: for Probe SAR;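 also: 0% = uninhibited enzyme wells on each plate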
Conditions: purified hPK-L, ATP production, Kinase-Glo luminescence; series mostly up to 58.3 µM; activity change, positive = activation: at the top concentration; active = well fitted curve in the direction sought with a large enough effect; inconclusive = small, poorly fitted or top-dose-only effect, or effect the other way, or another doubt; inactive = no such curve, though single readings can be large or run the other way
Outline: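 Luciferase-coupled luminescence (Kinase-Glo) reports ATP made by 0.1 nM hPK-L from 0.5 mM PEP (at Km) and 0.1 mM ADP (about 10-fold below Km); pH 7.2 imidazole buffer, 1 h room temperature, in concentration-response format.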

Sequence of Pyruvate kinase PKLR (Homo sapiens) (P30613 whole entry, looked up): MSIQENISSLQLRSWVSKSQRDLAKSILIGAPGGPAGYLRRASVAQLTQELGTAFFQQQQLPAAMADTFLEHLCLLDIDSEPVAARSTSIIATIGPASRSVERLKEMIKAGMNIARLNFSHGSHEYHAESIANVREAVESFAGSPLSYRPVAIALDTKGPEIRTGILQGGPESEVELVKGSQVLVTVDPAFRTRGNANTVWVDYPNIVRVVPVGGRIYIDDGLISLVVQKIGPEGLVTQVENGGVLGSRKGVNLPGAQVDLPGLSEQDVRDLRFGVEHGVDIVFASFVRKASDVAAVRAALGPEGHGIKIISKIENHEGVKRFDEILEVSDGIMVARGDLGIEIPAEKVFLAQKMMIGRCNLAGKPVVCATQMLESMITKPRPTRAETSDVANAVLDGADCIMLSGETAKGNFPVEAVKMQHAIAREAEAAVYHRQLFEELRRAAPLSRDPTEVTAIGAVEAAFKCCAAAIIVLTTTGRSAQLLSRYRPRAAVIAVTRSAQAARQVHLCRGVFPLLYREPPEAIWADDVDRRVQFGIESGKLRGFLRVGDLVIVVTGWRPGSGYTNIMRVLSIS

Activity change, positive = activation, inactive:
Cc1ccc(Nc2c(-c3ccsc3)nc3cccc(C)n23)cc1 -2.82%, O=C1c2ccccc2C(=O)N1c1cccc2cnccc12 -1.65%, O=C1CCc2cc(S(=O)(=O)Nc3ccc(Cl)c(Cl)c3)ccc2N1 4.66%, O=C1c2ccccc2C(=O)N1c1cccc(Cl)c1 1.41%, Cc1ccc(NS(=O)(=O)c2cc3c(cc2Cl)CCC(=O)N3)cc1Cl 14.3%, CC(=O)N1CCc2cc(S(=O)(=O)Nc3ccc(C)c(C)c3)ccc21 0.328%, Cc1ccc(-c2nc3ccc(Cl)cn3c2Nc2ccccc2)o1 0.358%, Nc1cc(S(=O)(=O)N2CCN(S(=O)(=O)c3ccc4c(c3)OCCO4)CC2)ccn1 21.6%, O=C1CCc2cc(S(=O)(=O)Nc3ccc(F)cc3)ccc2N1 -0.305%, O=C1CCc2cc([S+](=O)([O-])Nc3ccc(N[S+](=O)([O-])c4ccc5c(c4)CCC(=O)N5)cc3)ccc2N1 6.99%, O=C1CCc2cc(S(=O)(=O)Nc3ccc(-c4ccccc4)cc3)ccc2N1 5.78%, O=C1c2ccccc2C(=O)N1c1noc2ccccc12 -6.4%, Cc1ccc2nc(-c3ccc(C)o3)c(Nc3ccc(Cl)cc3)n2c1 -16.2%, COc1ccccc1NS(=O)(=O)c1ccc2c(c1)CCC(=O)N2 -0.682%, Cc1ccc(N2C(=O)c3ccccc3C2=O)c(C)c1 0.619%, CSc1cc2c(s1)c1cnn(Cc3cccc(N)c3)c(=O)c1n2C 15.7%, COc1cc(F)c(S(=O)(=O)N2CCCN(S(=O)(=O)c3cccc(N)c3)CC2)c(F)c1 22.6%, O=C1CCc2cc(S(=O)(=O)Nc3cccc(F)c3)ccc2N1 -8.3%, O=C1c2ccccc2C(=O)N1c1ccc(O)cc1 3.99%, CCNc1cccc(S(=O)(=O)N2CCCN(S(=O)(=O)c3ccc4c(c3)OCCO4)CC2)c1 25.5%, Cc1ccn2c(NC3CCCCC3)c(-c3ccc(C)o3)nc2c1 -25.8%, Cc1ccc(NS(=O)(=O)c2ccc(Cl)cc2)cc1C 10.6%, O=C1CCc2cc(S(=O)(=O)Nc3ccc4ncccc4c3)ccc2N1 11.9%, O=C1c2ccccc2C(=O)N1c1cncc2ccccc12 4.55%, O=C1CCc2cc(S(=O)(=O)Nc3cccc(Oc4ccccc4)c3)ccc2N1 2.11%, O=C1CCc2cc(S(=O)(=O)NCc3ccccc3)ccc2N1 4.67%, Cc1ccc(NS(=O)(=O)c2ccc3c(c2)N(C)CCO3)cc1C 8.48%, Cc1ccc(N(C)S(=O)(=O)c2ccc3c(c2)CCC(=O)N3)cc1C 6.37%, COc1cccc(N2C(=O)c3ccccc3C2=O)n1 6.52%, Cc1ccc(NS(=O)(=O)c2ccc3c(c2)CCC(=O)N3)cc1C 7.77%, Fc1ccccc1-c1ccc(-c2nc3ccc(Cl)cn3c2Nc2ccc(Cl)cc2)o1 -46.2%, O=C1c2ccccc2C(=O)N1Cc1ccccn1 2.21%, Cc1ccc(Cl)cc1NS(=O)(=O)c1cc2c(cc1Cl)CCC(=O)N2 9.87%
